Molecules are shown by their SMILES. The whole screen tested about 68,000 compounds, of which about 2,700 (4%) showed an effect of 50% or more. The full list was thinned out, with strong results kept by preference.

This assay relates to Plasmodium berghei. Put plainly: Screen against P. berghei liver stage (PbLuc), transformed with Luciferase, at 2uM. In kind it is functional, HepG2. The conditions noted are these: tested at 2 uM.
Turning to `O=C(NCCc1nnc2n1CCC2)NCC1(c2cccc(F)c2)CC1`, the INHIBITION is -14.15%.

With `Cc1ccc(CN2CC[C@H]3CO[C@H](CN4CCCC4)[C@H]3C2)o1`, the INHIBITION came out at 50.85%.

`O=c1c2cn[nH]c2nc(SCCN2CCCC2)n1-c1ccccc1`: the INHIBITION came to -15.12%.

As for `O=C(CN1CCCCC1)Nc1cc(C(F)(F)F)ccc1-n1cccc1`, the INHIBITION is listed as 18.54%.

Regarding `CN(C)S(=O)(=O)N1C[C@H]2CC[C@@H](C1)N(Cc1ccc3c(c1)OCCO3)C2`, the INHIBITION came to 8.48%.

For `COC(=O)C(C)NC(=O)CSCc1nc(O)c2cc(C(C)C)sc2n1` (centres undefined), the INHIBITION is 52.08%.

Take `CCc1ccc(C(=O)N2CCN(CC(O)CC)CC2)o1` (centres undefined): the INHIBITION is 5.59%.

Consider `Cc1ncc(CNC2CC(=O)N(CCc3cccc(Cl)c3)C2)n1C` (centres undefined), for which the INHIBITION was -15.29%.

With `Cc1cc(NC(=O)c2ccc(F)cc2F)n(C)n1`, the INHIBITION was -20.8%.

With `CCn1cc(C2CCN(Cc3ccnc(N(C)C)c3)CC2)cn1`, the INHIBITION is 5.17%.

As to `CCC1c2ccsc2CCN1C(=O)NCc1cccnc1OC` (centres undefined), the INHIBITION worked out at 66.27%.

As to `CC(C)CNC(=O)c1c(-n2cnnn2)sc2c1CCCC2`, the INHIBITION is given as 15.93%.

For the compound `CCN(CC)S(=O)(=O)N1CCC(c2nccn2Cc2ccccn2)CC1`, the INHIBITION was -28.42%.

Regarding `Cc1noc(C2CCN(Cn3cc(Cl)cn3)CC2)n1`, the INHIBITION is on record as -16.03%.

Consider `CC(=O)Nc1ccc(C(=O)N(C)Cc2cccc(F)c2)s1`, for which the INHIBITION is given as 45.05%.

Consider `CCC1c2ccsc2CCN1Cc1cc2c(cc1OC)OCCO2` (centres undefined), for which the INHIBITION is listed as 10.03%.

Turning to `NC(=O)N1CCC2(CCN(C(=O)c3cccnc3)CC2)C1`, the INHIBITION was -14.06%.

Take `c1cc2nccc(CC3CCCN(C4CCOCC4)CC3)c2cn1` (centres undefined): the INHIBITION is given as 24.56%.

On to `CCCc1n[nH]c(=O)n1Cc1ccc(OC)cc1`, for which the INHIBITION was -13.14%.

As to `CN1CCN(C(=O)C2(S(C)(=O)=O)CCCC2)Cc2ccccc21`, the INHIBITION came to -21.76%.

For the compound `CN1[C@H](Cn2cncn2)C[C@@H]2CN(Cc3cccc(C#N)c3)CC[C@@H]21`, the INHIBITION was 12.3%.

For `CC1CCN(C(=O)c2cccc3ncccc23)CC1`, the INHIBITION is -29.11%.

With `Cn1ccnc1-c1cnn(CC(=O)Nc2ccnn2C)c1`, the INHIBITION is recorded as 35.13%.

For `COc1ccc(CN2CCO[C@@H]3C[C@@H](C(=O)NC(C)C)C[C@H]32)cc1`, the INHIBITION is listed as 3.72%.

`COc1cccc(N2CC3(CCN(c4ccncn4)C3)CC2=O)c1` (centres undefined): the INHIBITION turned out to be 13.38%.

In the case of `CCCc1nnc(C(=O)N(C)Cc2cnc3ccccn23)o1`, the INHIBITION turned out to be -2.89%.

As to `CCOc1ncccc1CNCc1c(C(C)C)nn(C)c1N(C)C`, the INHIBITION turned out to be 74.35%.

With `Cc1nc(O)c2nnn(C[C@H]3CCCN3C(=O)C(C)(C)C)c2n1`, the INHIBITION is listed as -47.12%.

Regarding `Cc1noc(CNc2ccccc2N2CCCCC2)n1`, the INHIBITION is given as -11.41%.

`O=C(c1ccoc1)N1CCc2ncc(Cn3cccn3)n2CC1`: the INHIBITION was found to be 50.17%.

Consider `Cc1ccc(CN(CCCn2ccnc2)Cc2ccccc2O)s1`, for which the INHIBITION was found to be -43.99%.

Take `COc1ccc(C2CCCCCN2Cc2nnc(C)o2)cc1` (centres undefined): the INHIBITION was found to be 52.83%.

For the compound `CCS(=O)(=O)N1CCC(Nc2ccc(C#N)cc2F)CC1`, the INHIBITION is listed as 1.36%.

Turning to `Cn1cc(CN2CC[C@H](O)[C@@H]2Cc2ccncc2)cn1`, the INHIBITION is on record as 23.94%.

Regarding `Cc1noc(C(C)C)c1C(=O)NCCCN1CCCCCC1=O`, the INHIBITION was found to be 77.68%.

In the case of `CCC[C@@H]1CN(Cc2c[nH]nc2-c2ccc(OC)cc2)C[C@H]1NC(C)=O`, the INHIBITION is 42.4%.

As for `CO[C@H]1CCN(Cc2cnn(C)c2)[C@@H]2CN(Cc3cccnc3)C[C@H]12`, the INHIBITION was 39.06%.

As to `CNc1cc(N2CCCC2CNCc2cnc(C)s2)ncn1` (centres undefined), the INHIBITION stood at 47.3%.

Regarding `Cc1cc2c(N3CCC(N(C)Cc4cnn(C)c4)CC3)ncnc2s1`, the INHIBITION is given as 10.13%.

As for `COc1ccccc1CC(C)(C)C(=O)NCC(=O)Nc1cccnc1`, the INHIBITION is on record as -16.15%.

Turning to `COCC1CN(Cc2ccc(OC)cc2)Cc2nn(C)cc21` (centres undefined), the INHIBITION came to -62.13%.

As for `COc1ccc(CNC(=O)CCc2nnc3ccccn3c2=O)cc1`, the INHIBITION was 8.41%.

With `CCCNC(=O)C1CCN(Cc2csc(C(C)(C)C)n2)CC1`, the INHIBITION was -21.58%.

Consider `Cc1cc(-c2ccc(=O)n(C3CCN(S(=O)(=O)N(C)C)CC3)n2)c(C)o1`, for which the INHIBITION amounted to -34.37%.

For `Cc1noc(C(C)N2CCN(c3ncnc4sccc34)CC2)n1` (centres undefined), the INHIBITION stood at 52.89%.

For the compound `Cc1cc(C)n(C2CCCN(C(=O)Cc3cccc(F)c3)C2)n1` (centres undefined), the INHIBITION stood at 14.06%.

As for `COc1cccc(CN(C)Cc2ccc(C#N)cc2)c1OC`, the INHIBITION is on record as 10.52%.

As for `Cc1ccoc1C1=NNC(=CN2CCOC(Cn3cccn3)C2)O1` (centres undefined), the INHIBITION came to 60.64%.

For the compound `N#Cc1cccc(C(=O)NC2CCc3c(ccc(=O)n3CC3CC3)C2)c1` (centres undefined), the INHIBITION was determined as -7.45%.

As to `c1cc(-c2cnccn2)cc(-c2ccn(CCN3CCCCC3)n2)c1`, the INHIBITION is 11.33%.

For the compound `Cc1cccc(C)c1OCCC(=O)N1CCC(c2nncn2C)CC1`, the INHIBITION was -1.56%.

On to `c1cnc(-c2cnc(N3CCSCC3)nc2C2CC2)cn1`, for which the INHIBITION is reported as -109.23%.

As for `O=C(N1CCCC1)N1CCC(Nc2ccncn2)CC1`, the INHIBITION is 39.44%.

With `O=C(C1CCN(c2cccnn2)C1)N1CCOCC1` (centres undefined), the INHIBITION is 42.48%.

For the origin of these results see ChEMBL document CHEMBL4513216, “Probing the Open Global Health Chemical Diversity Library for Multistage-Active Starting Points for Next-Generation Antimalarials” (ACS Infect Dis, 2020).
